Drawing on PubChem BioAssay AID1259389 (Center for Chemical Genomics, University of Michigan, 2018), this text covers z-score for 98 compounds.

The campaign covered roughly 100,000 compounds. About 620 (0.62%) were called active. What follows is part of a selection rich in actives, with near analogues and random picks from the rest. Unmarked numbers belong to inactive results. How the source made its calls: active means z-score of 3 or more in at least 2 runs; inactive means the rest.

The nature of this test: TAR RNA-Tat peptide displacers, HIV-1, primary screen, biochemical, FRET, FAM/TAMRA-labeled Tat (AID 1259389). Conditions: HIV-1 TAR RNA, Tat peptide displacement FRET; hits give high values.
Regarding `c1ccc(CSc2nnc(-c3ccco3)c(-c3ccco3)n2)cc1`, the z-score was 8.76 (active).

For the compound `CCSc1ncc(CO)n1Cc1ccc(F)cc1`, the z-score was 0.78.

On to `Cc1n[nH]c(C)c1Nc1nc(-c2ccc(O)c(O)c2)cs1`, for which the z-score is 28.7 (active).

As to `O=C1CSc2ccc(S(=O)(=O)NCc3ccccc3)cc2N1`, the z-score is 0.46.

For the compound `CCc1ccc(N2CCn3c2nc2c3c(=O)n(CC(=O)O)c(=O)n2C)cc1`, the z-score was 3.43.

As to `C=CCSc1ncc(Cl)c(C(=O)Nc2c(C(=O)Nc3ccc(OC)cc3)oc3ccccc23)n1`, the z-score was 1.45.

Turning to `Cc1cccc(NC(=O)c2cc3c(s2)-c2ccccc2S(=O)(=O)C3)n1`, the z-score was 1.46.

In the case of `Cc1cc(NS(=O)(=O)c2ccc3[nH]c(=O)ccc3c2)ccc1Br`, the z-score was 3.75 (active).

As to `Cc1ccc2nc(Nc3ncc4c(n3)CC(C)(C)CC4=O)nc(C)c2c1`, the z-score is 1.31.

For `C=CCc1ccccc1OCc1cc(=O)n2nc(-c3ccc(OC)cc3)sc2n1`, the z-score is -1.28.

Take `Cc1ccc(-c2nc(CSCC(=O)NC3CC3)no2)cc1`: the z-score is 0.42.

`CCc1ccc(Nc2nn3c(=O)c4cc5c(cc4nc3s2)OCO5)cc1`: the z-score was 3.98.

For `CSc1nnc(-c2nonc2NC(C)=O)n1C`, the z-score is 0.81.

As for `O=c1c2ccccc2nc2sc(Nc3ccc4c(c3)OCO4)nn12`, the z-score was 18.8 (active).

Regarding `Cc1nn2c(=O)cc(CSc3nnc(COc4ccccc4C)n3C)nc2s1`, the z-score was -1.46.

As to `Cc1nc(S(=O)(=O)Nc2ccc(C(C)C)cc2)cn1C`, the z-score was 1.64.

For `Cc1cc(-c2ccc(S(=O)(=O)N3CCc4ccccc4C3)s2)on1`, the z-score is 0.06.

Turning to `COCCNc1c(-c2ccc(Cl)cc2)c(=O)c1=O`, the z-score is 0.52.

Take `Brc1ccccc1C1Nc2cccc3cccc(c23)N1`: the z-score was 5.65 (active).

In the case of `CCCCc1nn2c(=O)cc(CSc3n[nH]c(CC(C)C)n3)nc2s1`, the z-score is -1.13.

On to `CN1C(=O)C[C@H](C(=O)O)C1c1cccnc1` (stereo partly drawn), for which the z-score was 1.8.

On to `O=C1c2ccc(O)cc2O[C@H](c2cc(O)c(O)c(O)c2)[C@H]1O`, for which the z-score is 9.31 (active).

For the compound `Cc1cc2c(cc3c(=O)n(CC(=O)NC4CCCC(C)C4C)ncn32)s1` (stereo not drawn), the z-score is -0.21.

Consider `Cc1nc2nc(Cc3ccccc3)[nH]n2c(=O)c1C`, for which the z-score is 2.84.

Consider `COc1ccc(-c2cc(=O)c3c(O)cc(O[C@@H]4O[C@H](CO[C@@H]5O[C@@H](C)[C@H](O)[C@@H](O)[C@H]5O)[C@@H](O)[C@H](O)[C@H]4O)cc3o2)cc1O`, for which the z-score is 4.29.

Consider `CCCNS(=O)(=O)c1ccc2c(c1)CC(C)N2C(=O)C1CC1` (stereo not drawn), for which the z-score was 0.52.

As for `CCOC(=O)C1=C(C)NC2=C(C(=O)C(C(=O)OC)C(C)C2)C1c1ccc(C)s1` (stereo not drawn), the z-score was 1.89.

Consider `COc1cc(NC(=O)NCC2CCCO2)cc2sc(NS(=O)(=O)c3ccccc3)nc12` (stereo not drawn), for which the z-score was 0.36.

With `Cc1cccc(Nc2nc(-c3ccccc3)cs2)n1`, the z-score is 1.14.

Take `CCC(C)NC(=O)c1ccc2c(=O)n(C)c3n[nH]c(=O)n3c2c1` (stereo not drawn): the z-score is -1.23.

In the case of `CN1CCN(C(=O)Cn2ncn3cccc3c2=O)CC1`, the z-score was 1.42.

In the case of `Cc1c(C(=O)N2CCOCC2)oc2c1-c1nn(CC(=O)NC3CCCc4ccccc43)cc1CC2` (stereo not drawn), the z-score was 3.05.

With `COc1ncnc2sc(C(=O)O)c(C)c12`, the z-score is 1.15.

As for `C=CCNC(=O)c1sc(=S)n2c1[nH]c(=O)c1ccc(C(=O)OC)cc12`, the z-score was -0.19.

With `O=c1[nH]c(SCc2ccccc2)nnc1-c1ccccc1`, the z-score is -0.2.

For `CCNC(=O)C1=CC(c2cccs2)=NS(=O)(=O)N1C`, the z-score is 1.38.

Turning to `CC(C)OCCCNc1c(-c2ccc(C(C)C)cc2)c(=O)c1=O`, the z-score is 10.9 (active).

Regarding `CCNc1nc(Nc2ccc(Cl)cc2C)c2cnn(C)c2n1`, the z-score is 0.26.

As for `Cc1[nH]c2ccccc2c1C(=O)CN1CCN(C)CC1`, the z-score is 1.46.

For the compound `CSc1cccc(N2CC(c3nc4ccccc4n3CCN3CCOCC3)CC2=O)c1` (stereo not drawn), the z-score is 1.11.

Regarding `Nc1ccc(-c2cc(=O)n3[nH]cnc3n2)cc1`, the z-score is 10.6 (active).

As for `O=S(=O)(c1ccc(C2Nc3ccc(Cl)cc3C3C=CCC32)cc1)N1CCOCC1` (stereo not drawn), the z-score was -2.45.

For `Cc1nn(C)c(C)c1CNS(=O)(=O)c1ccc2c(c1)oc(=O)n2C`, the z-score is 0.45.

Take `CN1C(C(=O)N2CCCc3ccccc32)=CC(c2ccc3c(c2)OCO3)=NS1(=O)=O`: the z-score is 2.14.

As to `COc1ccc(-c2nc3ccccc3[nH]2)cc1OC`, the z-score was 2.05.

For the compound `C=C(C)COc1ccc2oc(C)c(C(=O)OCC)c2c1`, the z-score was 0.55.

`COc1cccc(Nc2nc(-c3cc(OC)ccc3OC)no2)c1`: the z-score is 1.24.

For the compound `CCc1nc2nc(CSc3nc4ccc(NC(=O)c5ccco5)cc4s3)cc(=O)n2[nH]1`, the z-score is 4.94 (active).

For the compound `CCCCN(C)S(=O)(=O)c1cc(-c2cc(C)no2)ccc1CC`, the z-score is 2.74.

With `CC(C)CNc1oc(-c2ccc(S(=O)(=O)N3CCc4ccccc4C3)cc2)nc1C#N`, the z-score was 0.36.

Turning to `CCCC(=O)Nc1ccc2nc(SCc3cc(=O)n4nc(C)sc4n3)sc2c1`, the z-score is 0.47.

As for `Cc1ccc(Nc2ncnc3c2cnn3C)c(C)c1`, the z-score was 0.03.

Take `Cc1nc2nc(N3C(=O)CCC3=O)[nH]n2c(=O)c1C`: the z-score is 0.34.

`O=C(CSCc1cnn(-c2ccccc2)c1-n1cccc1)Nc1ccccc1F`: the z-score was 1.3.

As to `Oc1ccc(C2Nc3cccc4cccc(c34)N2)cc1`, the z-score was 4.86 (active).

As to `O=C1c2ccccc2C(Nc2ccc(F)cc2F)N1c1ccccn1` (stereo not drawn), the z-score was 2.34.

For `NC(=O)Cn1c(=O)n(CCCCC(=O)NCc2ccco2)c(=O)c2ccccc21`, the z-score is -0.85.

Take `CCOc1cccc2c1N[C@@H](c1ccc(C(=O)O)cc1)[C@H]1CC=C[C@@H]21`: the z-score was 21.4 (active).

`Cc1ccc(Nc2nc(NCc3ccco3)nc3c2cnn3C)c(C)c1`: the z-score was 3.66 (active).

`O=C(NCc1ccc2c(c1)OCO2)c1sc(=S)n2c1[nH]c(=O)c1ccccc12`: the z-score was 8.38 (active).

Take `CCOCc1nc(N2CCOCC2)sc1C(=O)NCc1ccco1`: the z-score is 1.59.

As to `CCSc1nc2c(c(=O)[nH]1)C(c1ccc(OC)c(Br)c1)CC(=O)N2` (stereo not drawn), the z-score is 1.43.

Take `CCCc1cc(=O)[nH]c(Nc2cccc(Br)c2)n1`: the z-score is 0.79.

Take `Cc1cccc(NS(=O)(=O)c2ccc(-c3ccc(=O)[nH]n3)o2)c1C`: the z-score is 0.96.

Take `COc1ccccc1N1CCN(Cc2cc(=O)n3nc(C4CCCCC4)sc3n2)CC1`: the z-score is 0.09.

Turning to `COc1ccc(N2C(=O)C3CCCN3C2c2cccc(OC)c2)cc1` (stereo not drawn), the z-score was -0.15.

`O=C(c1ccccc1)c1ccc2nc(NCCCO)c3nncn3c2c1`: the z-score is -1.78.

`CCOc1ccc(/C=C/c2nc(C#N)c(N3CCNCC3)o2)cc1`: the z-score was 0.65.

`O=C(CSc1ncc(S(=O)(=O)c2ccccc2)c(=O)[nH]1)Nc1cccc(F)c1`: the z-score is -1.01.

As for `CCC(C)N(CCNC(=O)Nc1cn(C)c(=O)c2ccccc12)Cc1ccco1` (stereo not drawn), the z-score was 1.06.

With `Cc1ccc(C2Nc3cccc4cccc(c34)N2)cc1`, the z-score was 6.71 (active).

`CCN(CC)c1nc2c(S(=O)(=O)c3ccc(Cl)cc3)nnn2c2ccsc12`: the z-score was -1.01.

For the compound `O=C(CSc1nnc2c3ccccc3nc(-c3ccccc3)n12)Nc1ccccc1`, the z-score is 0.64.

For the compound `CC1Sc2ccc(S(=O)(=O)N(C)c3ccc(Br)cc3)cc2NC1=O` (stereo not drawn), the z-score was 1.17.

Consider `CCN1CCN(c2ncnc3sc(C(=O)N4CCC(N5CCCCC5)CC4)c(C)c23)CC1`, for which the z-score is 1.72.

Consider `Cc1nc(-c2ccc(C)c(S(=O)(=O)Nc3ccc(Cl)cc3F)c2)cs1`, for which the z-score is 1.67.

As for `CCOC(=O)c1sc(=S)n2c1[nH]c(=O)c1ccc(C(=O)OC)cc12`, the z-score is 3.58.

Consider `CCn1c(C(C)N2CCCCC2)nc2ccccc21` (stereo not drawn), for which the z-score was 1.

Turning to `CCc1nc2nc(CSc3nnc(NC(=O)c4ccccc4)s3)cc(=O)n2[nH]1`, the z-score was 2.53.

Take `CCCCn1c(=O)[nH]c(=O)c2sc(N)nc21`: the z-score was 0.78.

As for `CCCS(=O)(=O)Nc1cccc(-c2ccc(S(=O)(=O)CC)nn2)c1`, the z-score is -0.4.

For the compound `Cn1c(=O)oc2cc(S(=O)(=O)N3CCC(C(=O)NCCC4=CCCCC4)CC3)ccc21`, the z-score is -0.51.

For the compound `CN(C)CCCNc1cc(N2CCN(c3ccccc3F)CC2)c2noc3c2c1C(=O)c1ccccc1-3`, the z-score was 5.01 (active).

Regarding `CCCS(=O)(=O)Nc1cccc(-c2cn3ccsc3n2)c1`, the z-score is 15.9 (active).

`CCOc1ccc2nc(Nc3nc(C)c(CC)c(=O)[nH]3)nc(C)c2c1`: the z-score is 2.61.

`CC1CCN(S(=O)(=O)c2ccc3nc(Nc4cc(F)ccc4F)ccc3c2)CC1`: the z-score is 1.

With `COc1cccc(-c2n[nH]c3c2C(c2cccs2)NC3=O)c1` (stereo not drawn), the z-score is 0.03.

For the compound `O=C(C1CCN(S(=O)(=O)c2ccc3[nH]c(=O)ccc3c2)CC1)N1CCCC1`, the z-score was 0.85.

For the compound `CCC(C)NC(=O)c1ccc(CN2C(=O)C(C)=C(c3ccc(C)cc3)S2(=O)=O)cc1` (stereo not drawn), the z-score is 1.92.

Turning to `Cc1[nH]c2ccccc2c1C(=O)C(=O)N(C)c1ccccc1`, the z-score is -0.5.

In the case of `CCc1ccc(C2CC(=O)Nc3c2c(C)nn3-c2nc3ccccc3[nH]2)s1` (stereo not drawn), the z-score was 1.63.

Regarding `Oc1ccc(-c2csc(Nc3cccnc3)n2)cc1`, the z-score is -0.3.

On to `Cc1nnc2sc(-c3ccco3)nn12`, for which the z-score was -1.16.

With `CCCNS(=O)(=O)c1ccc2c(c1)oc(=O)n2CC(=O)OCC`, the z-score was -3.16.

For `CCOc1ccccc1NS(=O)(=O)c1cc2c3c(c1)C(C)C(=O)N3CCC2` (stereo not drawn), the z-score was 2.12.

Regarding `COC(=O)c1ccc(C2C(C(=O)OC3CCCC3)=C(C)NC3=C2C(=O)CCC3)cc1` (stereo not drawn), the z-score is 2.05.

Consider `CC(=O)N1N=C(c2cc(C3CC3)nc3ccccc23)OC1c1ccc(F)cc1` (stereo not drawn), for which the z-score is 21.6 (active).

Take `COc1cccc(C2Nc3cccc4cccc(c34)N2)c1`: the z-score is 21.3 (active).
